Data reported in PubChem BioAssay (EPA / NIEHS).
Calls of active or inactive are those of the source. The calls were made as follows: active = hit-call score of the fitted dose curve at least 0.9, where 1 is the maximum; inactive = score below 0.9.

Experiment: ATG_TAL_CIS: Attagene CIS-FACTORIAL HepG2 Assay for human TAL Basal Promoter (AID 2282966)
Settings: HepG2 Attagene cis-factorial TAL promoter reporter; actives raise or lower the signal
Experimental: ATG_CIS is a cell-based, multiplexed-readout assay that uses HepG2, a human liver cell line, with measurements taken at 24 hours after chemical dosing in a 24-well plate.ATG_TAL_CIS is one of 52 assay component(s) measured or calculated from the ATG_CIS assay. It is designed to make measurements of mRNA induction, a form of inducible reporter, as detected with fluorescence intensity signals by Reverse transcription polymerase chain reaction (RT-PCR) and Capillary electrophoresis technology.Data from the assay component ATG_TAL_CIS was analyzed into 1 assay endpoint. This assay endpoint, ATG_TAL_CIS, was analyzed with bidirectional fitting relative to DMSO as the negative control and baseline of activity. Using a type of inducible reporter, measures of mRNA for gain or loss-of-signal activity can be used to understand the background control at the transcription factor-level as they relate to the gene . Furthermore, this assay endpoint can be referred to as a secondary readout, because this assay has produced multiple assay endpoints where this one serves a background control function. To generalize the intended target to other relatable targets, this assay endpoint is annotated to the background measurement intended target family, where the subfamily is internal marker.
Human liver HepG2 cells are transiently transfected with multiple reporter transcription units (MRTUs) in 6-well plates using FuGene 6 reagent (Roche; 3 ml FuGene/1 mg DNA). The MRTU constructs are regulated by a cis-regulating element (promoter). […] A major difference between the CIS and TRANS system is that in CIS activities of endogenous TFs are measured, whereas the TRANS assay evaluates changes in activities of exogenous, chimeric NR-Gal4 proteins. […] At the end of 24 hour incubation, total RNA was isolated using TriZol reagent (Invitrogen). The isolated RNA is then reverse-transcribed using oligo(dT) primer and Mo-MLV reverse transcriptase (Invitrogen) with DNAse I (Ambion) treatment for 30 min. The one-tenth of the produced cDNA was amplified by PCR using Taq DNA polymerase (Invitrogen) and two reporter sequence-specific primers. The PCR products were fluorescently labeled by primer extension with 6-arboxyfluorescein (6-FAM) 5'-labeled reporter sequence-specific primer (2 min at 95 C, 20 s at 68 C and 10 min at 72 C) and these products were digested with 5U of HpaI (New England Biolabs) for 2h at 37 C. The fragments were purified using Qiaquick PCR columns (Qiagen), analyzed on an ABI 3130xL genetic analyzer (Applied Biosystems) with peak positions identified by using a set of X-rhodamine (ROX)-labeled MapMarker1000 molecular weight standards (BioVentures). The raw capillary electrophoresis data was processed using Attagraph software (Attagene).

| Compound | outcome |
| --- | --- |
| CN(C)C(=O)Cl | inactive |
| O=C(O)C(F)(F)C(F)(F)C(=O)O | inactive |
| Nc1cc2c3c(c1)C(c1ccccc1)=N[C@@H](NC(=O)c1cccnc1)C(=O)N3CC2 | inactive |
| CCOP(=S)(OCC)SCS(=O)(=O)CC | inactive |
| CO/N=C(/C(=O)OC)c1ccccc1COc1ccccc1C | inactive |
| CCCCCCCc1ccc(O)cc1 | inactive |
| Cc1c([N+](=O)[O-])cc2c(c1[N+](=O)[O-])C(C)(C)CC2(C)C | inactive |
| CC1=C(C(=O)Nc2ccccc2)S(=O)(=O)CCO1 | inactive |
| c1ccc2c(c1)Nc1ccccc1S2 | inactive |
| Nc1ccc(Sc2ccc(N)cc2)cc1 | inactive |
| Cc1ccc2c(c1N)C(=O)c1ccccc1C2=O | inactive |
| O=C(O)C(F)(OC(F)(F)C(F)(F)C(F)(F)F)C(F)(F)F (stereo not given) | inactive |
| CCOP(=O)(O)C(N)=O | inactive |
| CC(O)C(F)(F)C(F)(F)F (stereo not given) | inactive |
| CCOP(=S)(OCC)SCSCC | inactive |
| CC(Cl)(Cl)C(=O)O | inactive |
| Cc1ccc(O)cc1C | inactive |
| CCCCN(CCCC)SN(C)C(=O)Oc1cccc2c1OC(C)(C)C2 | inactive |
| CCCCN(CCCC)N=O | inactive |
| O=S(=O)(F)C(F)(F)C(F)(F)C(F)(F)C(F)(F)C(F)(F)C(F)(F)C(F)(F)C(F)(F)F | inactive |

| Compound | outcome |
| --- | --- |
| OCC(F)(F)OC(F)(F)C(F)(F)OC(F)(F)C(F)(F)OC(F)(F)CO | inactive |
| CCCCc1ccccc1 | inactive |
| CC(C)(C)c1ccc(O)cc1 | inactive |
| COC(N)=O | inactive |
| O=c1ssc(Cl)c1Cl | inactive |
| Oc1ccccc1Br | inactive |
| CCN(CC)C1CCCCC1 | inactive |
| O=[N+]([O-])c1ccccc1 | inactive |
| COP(=O)(CCC(=O)NCO)OC | inactive |
| Nc1ccc(Cl)cc1 | inactive |
| CC(Cc1ccc(OCC(=O)O)cc1)NCC(O)c1csc(C(F)(F)F)n1 (stereo not given) | inactive |
| FC(F)(F)C(F)(C(F)(F)F)C(F)(F)C(F)(F)CC1CO1 (stereo not given) | inactive |
| O=[N+]([O-])c1ccc(Cl)c(Cl)c1 | inactive |
| ClC1=C(Cl)C2(Cl)C3C(Cl)C(Cl)CC3C1(Cl)C2(Cl)Cl (stereo not given) | inactive |
| CCOS(=O)(=O)OCC | inactive |
| ClC(Cl)(Cl)c1ccccc1 | inactive |
| CCN(CC)c1ccccc1 | inactive |
| CC(C)Nc1ccc(Nc2ccccc2)cc1 | inactive |
| O=C(O)C(F)(F)OC(F)(F)C(F)(F)OC(F)(F)C(=O)O | inactive |
| CCOc1ccc(C(C)(C)COCc2cccc(Oc3ccccc3)c2)cc1 | inactive |
